Experimental data published in the supplement of paper PMC7695840.
Counter-ions that a name gives are not always drawn.

Test system: Staphylococcus aureus MW2 (mecA+)
Experiment: normalized DsRed fluorescence (growth of mecA+ strain) (fraction of control range); higher = more growth of mecA+ strain
Settings: compound concentration: 150 uM; cefoxitin: subinhibitory; fluorescent label: DsRed
Method in brief: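 Two pre-induced S. aureus MW2 strains, one with the gene labeled by DsRed and one lacking it labeled by GFP, were mixed 1:1 in LB with a subinhibitory antibiotic dose set daily. The mix went at 5 µL/well onto 150 μM compound (1.5% DMSO) in 1536-well plates, single replicate, and grew unshaken 20 h at 37 °C, 90% humidity. DsRed (540/590) and GFP (485/520) values were scaled per plate between single-strain control medians, and plates with high untreated ratios or rows with DsRed/GFP >10 were left out.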

| Structure (SMILES) | normalized DsRed fluorescence |
| --- | --- |
| CNc1ccc(C(=O)CC(O)CCC(C)C2OC(=O)CC(O)CC(=O)CC(O)CC(O)CC(O)CC(O)CC3(O)CC(O)C(C(=O)OC)C(CC(O[C@@H]4O[C@H](C)[C@@H](O)[C@H](N)[C@@H]4O)/C=C/C=C/C=C/C=C/C=C/C=C/C=C/C2C)O3)cc1.COC(=O)C1C(O)CC2(O)CC(O)CC(O)CC(O)CC(O)CC(=O)CC(O)CC(=O)OC(C(C)CCC(O)CC(=O)c3ccc(N)cc3)C(C)/C=C/C=C/C=C/C=C/C=C/C=C/C=C/C(O[C@@H]3O[C@H](C)[C@@H](O)[C@H](N)[C@@H]3O)CC1O2 (stereo partly drawn) | 0.626 |
| O=P1(N(CCCl)CCCl)NCCCO1 (stereo not drawn) | 0.629 |
| CC1(C)C(C=C(Cl)Cl)C1C(=O)OCc1cccc(Oc2ccccc2)c1 (stereo not drawn) | 0.704 |
| CC[C@H]1CN2CCc3cc(OC)c(OC)cc3[C@@H]2C[C@@H]1C[C@H]1NCCc2cc(OC)c(OC)cc21 | 0.948 |
| CN1C(=O)CCS(=O)(=O)C1c1ccc(Cl)cc1 (stereo not drawn) | 0.676 |
| C#CCN(C)[C@H](C)Cc1ccccc1 | 0.547 |
| C[N+]1([O-])[C@@H]2CC[C@H]1C[C@@H](OC(=O)C(CO)c1ccccc1)C2 (stereo partly drawn) | 1.24 |
| CCOC(=O)c1cncn1C(C)c1ccccc1 (stereo not drawn) | 0.732 |
| COC(=O)C(c1ccccc1)C1CCCCN1 (stereo not drawn) | 0.737 |
| CC(C)N(CCC(C(N)=O)(c1ccccc1)c1ccccn1)C(C)C (stereo not drawn) | 0.697 |
| CN1C[C@H](C(=O)N[C@]2(C)O[C@@]3(O)[C@@H]4CCCN4C(=O)[C@H](Cc4ccccc4)N3C2=O)C[C@@H]2c3cccc4[nH]cc(c34)C[C@H]21 | 0.753 |
| C=CCN1CC[C@]23c4c5ccc(O)c4O[C@H]2C(=O)CC[C@@]3(O)[C@H]1C5 | 0.643 |
| CC(C)[N+](C)(CCC(C(N)=O)(c1ccccc1)c1ccccc1)C(C)C | 0.447 |
| COc1ccc2c(c1)[C@]13CCCC[C@@H]1[C@H](C2)N(C)CC3 | 1.04 |
| O=C1CN=C(c2ccccc2Cl)c2cc([N+](=O)[O-])ccc2N1 | 1.02 |
| CNCC(=O)c1ccc(O)c(O)c1 [Adrenalone HCl] | 0.797 |
| CC(C)C[C@H]1C(=O)N2CCC[C@H]2[C@]2(O)O[C@](NC(=O)[C@@H]3C=C4c5cccc6[nH]c(Br)c(c56)C[C@H]4N(C)C3)(C(C)C)C(=O)N12 | 1.03 |

| Structure (SMILES) | normalized DsRed fluorescence |
| --- | --- |
| O=P1(NCCCl)OCCCN1CCCl (stereo not drawn) | 0.711 |
| CC(NC(C)(C)C)C(=O)c1cccc(Cl)c1 (stereo not drawn) [Amfebutamone (Bupropion)] | 0.602 |
| NC(=O)C[S+]([O-])C(c1ccccc1)c1ccccc1 (stereo not drawn) | 0.558 |
| O=c1[nH]c2ccccc2n1CCCN1CCC(n2c(=O)[nH]c3cc(Cl)ccc32)CC1 [Domperidone (Motilium)] | 0.927 |
| CC[C@@H](c1cccc(O)c1)[C@@H](C)CN(C)C | 0.724 |
| Oc1cccc2cccnc12 | 0.0478 |
| CCC1(c2ccc(N)cc2)CCC(=O)NC1=O (stereo not drawn) | 0.946 |
| CC(O)(CS(=O)(=O)c1ccc(F)cc1)C(=O)Nc1ccc(C#N)c(C(F)(F)F)c1 (stereo not drawn) [Bicalutamide (Casodex)] | 0.707 |
| CCN(C(C)=O)c1cccc(-c2ccnc3c(C#N)cnn23)c1 | 0.598 |
| C#C[C@]1(O)C=C[C@H]2[C@@H]3CCC4=CC(=O)CC[C@@H]4[C@H]3CC[C@@]21CC [Gestodene] | 0.279 |
| C[C@@H]1CC[C@H]2[C@@H](C)C(=O)O[C@@H]3O[C@@]4(C)CC[C@@H]1[C@]32OO4 [Artemisinin] | 0.66 |
| CC[C@H](C)[C@H]1O[C@]2(C=C[C@@H]1C)C[C@@H]1C[C@@H](C/C=C(\C)[C@@H](O[C@H]3C[C@H](OC)[C@@H](O[C@H]4C[C@H](OC)[C@@H](O)[C@H](C)O4)[C@H](C)O3)[C@@H](C)/C=C/C=C3\CO[C@@H]4[C@H](O)C(C)=C[C@@H](C(=O)O1)[C@]34O)O2.CO[C@H]1C[C@H](O[C@H]2[C@H](C)O[C@@H](O[C@@H]3/C(C)=C/C[C@@H]4C[C@@H](C[C@]5(C=C[C@H](C)[C@@H](C(C)C)O5)O4)OC(=O)[C@@H]4C=C(C)[C@@H](O)[C@H]5OC/C(=C\C=C\[C@@H]3C)[C@]54O)C[C@@H]2OC)O[C@@H](C)[C@@H]1O | 0.502 |
| CNC(C)(C)Cc1ccccc1 | 0.831 |
| C[C@@H]1O[C@@H](O[C@@H]2C=C3CC[C@@H]4[C@H](CC[C@]5(C)[C@@H](c6ccc(=O)oc6)CC[C@]45O)[C@@]3(C)CC2)[C@H](O)[C@H](O)[C@H]1O | 0.926 |
| CC[C@@H](C(N)=O)N1CCCC1=O | 1.14 |
| CN1[C@@H]2C[C@@H](OC(=O)[C@H](CO)c3ccccc3)C[C@H]1[C@@H]1O[C@@H]12 | 0.7 |
